Calls of active or inactive are those of the source. Cut-off read from the data, not from the text of the source, unless noted: active = nuclear beta-catenin stimulation mostly above about 4.2% (no sharp cut-off); inactive = mostly below about 10%.

A short description of experiment [1]: stimulators of nuclear beta-catenin in C2C12, primary screen, imaging, WNT3A-conditioned medium, mouse C2C12, NPC library (AID 1117326). Note: reference of the scale not given here. As to conditions: stronger effect = higher value.
Experiment [2] in a line: stimulators of insulin release from INS-1E, primary screen, cell-based, 5 mM glucose, NPC library (AID 1117329;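 active = compound raises insulin release from rat beta cells at 5 mM glucose, no numeric limit stated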; note: reference of the scale not given here). As to conditions: rat INS-1E insulin secretion, at 10 µM, stronger effect = higher value.
Experiment [3] is described as follows: growth inhibition of GSK3B-pretreated HCT116 cells – cell-based, CellTiter-Glo, 0.2 to 20 µM (AID 1117336;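 active = compounds lowering colon cancer cell viability after pretreatment blocking the GSK3B kinase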). The settings on record: HCT116 viability after GSK3B inhibitor, at 20 µM, stronger effect = higher value. (In general: ATP-based viability assays read luminescence as a measure of living cells.)
Experiment [4] in a line: inhibition of endothelial tube formation, primary screen, imaging, VEGF stimulated, CD31 staining, tube area, NPC library (AID 1117340;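 active = compound that reduces growth-factor-driven endothelial tube area in a mixed cell culture, no cutoff stated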). The settings on record: VEGF-stimulated ADSC/ECFC co-culture, at 10 µM, stronger effect = higher value.
Experiment [5] is described as follows: glucagon-like peptide 1 release enhancers, primary assay, NCI-H716 cell line, NPC library (AID 1117341;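 active = compound raises GLP1 secretion from the human gut endocrine cells, with no numeric limit stated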; note: reference of the scale not given here). As to conditions: NCI-H716 cells, at 10 µM, stronger effect = higher value.
Experiment [6] in a line: HCT116 colon cancer cell growth inhibition, primary screen, CellTiter-Glo luminescence, NPC library (AID 1117342;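 active = compounds that lower survival of HCT116 colon cancer cells in the luminescence readout, no numeric limit stated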). As to conditions: at 20 µM (top of the series).
A short description of experiment [7]: CellTiter-Glo luminescent readout of SW480 viability loss, NPC library primary (AID 1117343;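 active = compounds that lower viability of the colon cancer cells in the luminescence readout, with no numeric limit stated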). The settings on record: CellTiter-Glo luminescence; at 20 µM (top of the series).
Experiment [8] in a line: decreased DLD-1 cellular survival, CellTiter-Glo luminescent readout, NPC compound collection, primary HTS (AID 1117346;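 active = compounds that lower survival of DLD-1 colon cancer cells in the luminescence readout, no cutoff given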). As to conditions: DLD-1 viability, CellTiter-Glo luminescence; at 20 µM (top of the series).

For `CCCCNCC(O)c1ccc(O)cc1` (stereo not drawn), the nuclear beta-catenin stimulation in experiment [1] (at 10 µM) is -0.1% (inactive); in experiment [1] (stimulation, at 2 µM) it was 3.1%. Besides, the insulin secretion stimulation in experiment [2] was 2.3% (inactive). Also, the viability decrease in experiment [3] is 0.3% (inactive). Further, in experiment [4], the tube area decrease is 16.9% (inactive). For the same compound, the GLP1 secretion stimulation in experiment [5] was -2.1% (inactive). Besides, in experiment [6], the inhibition of viability is 8% (inactive). Also, the viability decrease (inhibition) is -1.7% (inactive) in experiment [7] and -9.2% (inactive) in experiment [8].

As to `O=C(O)c1ccc(=O)[nH]c1`, the nuclear beta-catenin stimulation in experiment [1] (at 10 µM) is 0.4% (inactive); in experiment [1] (stimulation, at 2 µM) it was 0.8%. Further, in experiment [2], the insulin secretion stimulation is 2.6% (inactive). Also, the viability decrease in experiment [3] is 3.2% (inactive). In addition, the tube area decrease in experiment [4] was -2.4% (inactive). Further, the GLP1 secretion stimulation in experiment [5] was -0.3% (inactive). The inhibition of viability in experiment [6] is 7.7% (inactive). For the same compound, the viability decrease (inhibition) in experiment [7] is -13.1% (inactive); in experiment [8], -3.9% (inactive).

With `C[C@]12C=CC(=O)C=C1CC[C@@H]1[C@@H]2CC[C@@]2(C)[C@H]1CC[C@]2(C)O`, the nuclear beta-catenin stimulation in experiment [1] (at 10 µM) is 6.6% (inactive); in experiment [1] (stimulation, at 2 µM), 2.4%. Moreover, the insulin secretion stimulation in experiment [2] is 1.5% (inactive). The viability decrease in experiment [3] is 38.6% (inactive). Moreover, in experiment [4], the tube area decrease was 31.2% (inactive). The GLP1 secretion stimulation in experiment [5] was 4% (inactive). The inhibition of viability in experiment [6] was 29.9% (inactive). Besides, the viability decrease (inhibition) in experiment [7] was 75.7% (active); in experiment [8], 17.9% (inactive).

Regarding `C[C@]12CC[C@H]3[C@@H](CCC4=CC(=O)CC[C@@]43C)[C@@H]1CC[C@@H]2C(=O)O`, the nuclear beta-catenin stimulation in experiment [1] (at 10 µM) was 0.7% (inactive); in experiment [1] (stimulation, at 2 µM), 0.3%. In addition, the insulin secretion stimulation in experiment [2] was 0.2% (inactive). Also, the viability decrease in experiment [3] is 3.5% (inactive). The tube area decrease in experiment [4] was 8.1% (inactive). Also, the GLP1 secretion stimulation in experiment [5] was -3.2% (inactive). Besides, the inhibition of viability in experiment [6] was 5.9% (inactive). The viability decrease (inhibition) in experiment [7] is -1.3% (inactive); in experiment [8] it was 2.4% (inactive).

Turning to `Oc1ccccc1-c1ccccc1`, the nuclear beta-catenin stimulation in experiment [1] (at 10 µM) was 0.6% (inactive); in experiment [1] (stimulation, at 2 µM), -0.1%. Moreover, the insulin secretion stimulation in experiment [2] was -2.4% (inactive). The viability decrease in experiment [3] is -2.35% (inactive). Further, in experiment [4], the tube area decrease was -3.5% (inactive). Also, the GLP1 secretion stimulation in experiment [5] was -1.2% (inactive). For the same compound, the inhibition of viability in experiment [6] was -18.2% (inactive). For the same compound, the values for the viability decrease (inhibition) in experiment [7] and in experiment [8] were 15.3% (inactive) and 8.7% (inactive), respectively.

`CC(Cc1ccccc1)NCc1ccccc1Cl` (stereo not drawn): the nuclear beta-catenin stimulation in experiment [1] (at 10 µM) is 0.1% (inactive); in experiment [1] (stimulation, at 2 µM), 0%. Further, in experiment [2], the insulin secretion stimulation is 10.2% (inactive). Besides, in experiment [3], the viability decrease was 26.5% (inactive). For the same compound, the tube area decrease in experiment [4] is -19.5% (inactive). In addition, the GLP1 secretion stimulation in experiment [5] was 2.3% (inactive). Moreover, the inhibition of viability in experiment [6] was 21.9% (inactive). Besides, the viability decrease (inhibition) in experiment [7] was 51.1% (active); in experiment [8], 22.6% (inactive).

On to `Cc1nnc2n1-c1sc(CCc3ccc(CC(C)C)cc3)cc1C(c1ccccc1Cl)=NC2C` (stereo not drawn), for which the nuclear beta-catenin stimulation in experiment [1] (at 10 µM) is -1% (inactive); in experiment [1] (stimulation, at 2 µM), 3.8%. Moreover, the insulin secretion stimulation in experiment [2] was 4.1% (inactive). Besides, the viability decrease in experiment [3] was 110% (active). In addition, the tube area decrease in experiment [4] was 48.1% (active). In experiment [5], the GLP1 secretion stimulation is 20.1% (active). Besides, the inhibition of viability in experiment [6] was 113% (active). Also, the viability decrease (inhibition) in experiment [7] was 134% (active); in experiment [8], 102% (active).

(Values after PubChem BioAssay.)
